High-throughput results as filed in PubChem BioAssay.
Shown are actives, neighbours in structure and some others; about 7.5% of the full set was active somewhere.
Gal4-VP16 FLuc: Gal4-VP16 reporter inhibition counter-screen; Potency, µM (series often up to 53.6 µM), for the others: top-dose activity, negative = inhibition, actives largely listed as inhibitors; AID 2546; Drosophila S2 Gal4-VP16 UAS-luciferase, luminescence, 20 h; 310,000 tested, 3.5% active;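 note: Gal4-VP16 expression switched on by copper sulfate through the metallothionein promoter; potency is the fitted concentration of half-maximal effect; nearly all actives have a fitted effect of over 50% in size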
ELG1 DNA repair: blocks ELG1-dependent DNA repair in HEK293T cells. HEK293T ELG1-luciferase reporter, luminescence, 16 h; DNA damage induced by 5-fluorouridine. Potency, µM (doses to about 46.1 µM), without a hit: at the top dose activity change, negative = inhibition, actives largely listed as inhibitors. AID 504467. 330,000 tested, 2.3% active; note: potency is the fitted concentration of half-maximal effect; nearly all actives have a fitted effect of over 55% in size
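Reporter activity after DNA damage by 5-fluorouridine is monitored. Compound-treated cells incubate 16 hr at 37 °C, then ONE-Glo is added for 30 min before luminescence reading.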
TSHR antag: antagonists of human thyroid stimulating hormone receptor. P16473. TSHR-expressing cells, TSH-stimulated cAMP HTRF, 2 h; hits give low values. activity change, negative = inhibition, % at 11.5 µM. 330,000 tested, 0.2% active;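 active = activity change below a set negative limit, meaning inhibition stronger than a set level, cut at about -70% in these data; inconclusive = activity change between two set negative limits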
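Inhibition of cAMP made by TSHR-expressing cells under TSH stimulation (4nM final, EC80; 2 h, 37 deg C) is quantified with a one-step lysis HTRF kit, anti-cAMP cryptate versus cAMP-d2.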
RORg inh: blocks mouse ROR gamma transcriptional activity. Drosophila S2 Gal4-RORgamma UAS-luciferase reporter, 20 h. Potency, µM (doses to about 53.6 µM), for the others: at the top dose activity change, negative = inhibition, most hits filed as inhibitors. 310,000 tested, 5.4% active. AID 2551; note: potency is the fitted concentration of half-maximal effect; nearly all actives have a fitted effect of over 60% in size
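Read-out: Photinus luciferase luminescence; inhibitors lower reporter signal. Insect Schneider cells with Gal4-ROR gamma fusion under metallothionein promoter, UAS reporter; 700 uM final copper sulfate induction, 20 hr, ambient temperature.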
B2AR arrestin: recruits beta-arrestin to the human beta2-adrenergic receptor. beta-arrestin recruitment to beta2AR, cell-based reporter. Potency, µM (series often up to 46.1 µM), inactives show top-dose activation, most hits filed as activators. 330,000 tested, 0.02% active. AID 492947;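 note: potency is the fitted concentration of half-maximal effect; 0% = DMSO controls and full agonism = EC100 isoproterenol or metaproterenol; nearly all actives have a fitted effect of over 65% in size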
Target sequence (P07550 whole entry, looked up): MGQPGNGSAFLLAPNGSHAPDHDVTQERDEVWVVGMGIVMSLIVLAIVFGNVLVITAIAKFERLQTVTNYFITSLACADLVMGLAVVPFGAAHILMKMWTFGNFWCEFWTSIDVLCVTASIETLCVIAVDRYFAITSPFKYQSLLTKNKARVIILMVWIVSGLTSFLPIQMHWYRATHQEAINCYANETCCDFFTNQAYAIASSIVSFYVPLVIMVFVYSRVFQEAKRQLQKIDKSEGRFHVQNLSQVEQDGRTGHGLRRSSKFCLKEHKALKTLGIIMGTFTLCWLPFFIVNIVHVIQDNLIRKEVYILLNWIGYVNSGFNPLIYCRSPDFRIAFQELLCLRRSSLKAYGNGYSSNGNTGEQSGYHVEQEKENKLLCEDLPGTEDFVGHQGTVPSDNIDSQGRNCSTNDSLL
Starred values were filed as active, the others as inactive; ! = a repeat was not active; [ ] = remark or other dose. Unless noted, calls come from the whole dose curve; as a rule, active = well fitted curve in the direction sought with a large enough effect; inconclusive = small, poorly fitted or top-dose-only effect, or another doubt; inactive = no such curve, though single readings can be large; an effect the other way counts as inactive or inconclusive. Unless noted, % is set by controls: 0 for no effect and ±100 for the full control effect.

What do the screens show for `CCSc1cc(C2C(C#N)=C(N)Oc3n[nH]c(C)c32)c(C)o1` (configuration not stated)?
Gal4-VP16 FLuc: inconclusive; ELG1 DNA repair: inconclusive; TSHR antag: 2.4; RORg inh: 11.2µM*; B2AR arrestin: 0.3%

How did C=CCOC(C)=O do in these assays?
Gal4-VP16 FLuc: 2.6%; RORg inh: 9.4%

What do the screens show for `COC(=O)Nc1ccc(N=C(N)N[N+](=O)[O-])cc1`?
Gal4-VP16 FLuc: -1.7%; ELG1 DNA repair: 7.5%; TSHR antag: 3.5; RORg inh: 16.6%; B2AR arrestin: -0.6%

How did O=C(Cl)c1ccccc1F do in these assays?
Gal4-VP16 FLuc: 4.2%; RORg inh: -11.2%

How did CC(=O)Nc1c2sscc-2n(C)c1=O do in these assays?
Gal4-VP16 FLuc: 0.251µM*; RORg inh: 0.398µM*

How did CC(C)C(=O)c1cn(Cc2ccccc2C#N)c2ccccc12 do in these assays?
Gal4-VP16 FLuc: 7.3%; ELG1 DNA repair: inconclusive; TSHR antag: -4.0; RORg inh: 1.5%; B2AR arrestin: -0.3%

Results for CCOC(=O)C(O)(c1ccc(NC(=S)NC(=O)c2ccc(Cl)cc2Cl)c(C)c1)C(F)(F)F (configuration not stated) ?
Gal4-VP16 FLuc: inconclusive; ELG1 DNA repair: -2.9%; TSHR antag: -15.0; RORg inh: 12.6µM*; B2AR arrestin: 0.3%

How did CNC(=S)S do in these assays?
Gal4-VP16 FLuc: -5.8%; RORg inh: -5.0%

How did C[C@H](CCC(=O)O)C[C@H](C)C[C@H](C)C(=O)/C=C(\O)[C@H](C)C[C@H](C)C/C=C/[C@@H](C)[C@@H](O)[C@@H](C)[C@@H](O)C[C@@H]1CC[C@@](C)(C2CC[C@@](C)([C@@H](C)O)O2)O1 (some centres not stated) do in these assays?
Gal4-VP16 FLuc: 6.31µM*; RORg inh: inconclusive

Results for CCC1C=CC=CC[C@H](C)[C@@H](O)[C@](C)(O)C(=O)[C@@H](C)[C@H](O)[C@@H](C)C(=O)[C@H](C)[C@@H](O)[C@H](C)C=CC(=O)OC2[C@@H](C)C(CC1)OC1(CC[C@@H](C)C(C[C@H](C)O)O1)[C@@H]2C (some centres not stated) ?
ELG1 DNA repair: 11.6µM*; TSHR antag: -79.5*; B2AR arrestin: -0.3%

What do the screens show for `CCCCC(C#N)(Cn1cncn1)c1ccc(Cl)cc1` (configuration not stated)?
Gal4-VP16 FLuc: -0.2%; RORg inh: 31.2%

How did CC(=O)Oc1ccc2c3c1OC1[C@@H](OC(C)=O)C=C[C@H]4[C@H](C2)N(C)CC[C@]314 (some centres not stated) do in these assays?
Gal4-VP16 FLuc: 1.5%; RORg inh: 10.4%

Results for CCOC(=O)Cn1cc([N+](=O)[O-])nc1[N+](=O)[O-] ?
Gal4-VP16 FLuc: 12.6µM*; ELG1 DNA repair: -0.2%; TSHR antag: -0.1; RORg inh: 10µM*; B2AR arrestin: 0.3%

Results for O=P1(Oc2ccccc2)CC=CC(COCc2ccccc2)O1 (configuration not stated) ?
Gal4-VP16 FLuc: 0.2%; RORg inh: 26.8%

How did COc1ccc(-n2c(/C=C/c3ccc4c(c3)OCO4)nc3ccccc3c2=O)cc1 do in these assays?
Gal4-VP16 FLuc: inconclusive; ELG1 DNA repair: 23.1µM*; TSHR antag: 18.0; RORg inh: 15.7%; B2AR arrestin: -0.1%

What do the screens show for `CC(=O)OC1CC[C@]2(C#N)[C@H]3CC[C@]4(C)[C@H](C5C=CC(=O)O5)CCC4(O)C3CCC2(O)C1` (some centres not stated)?
Gal4-VP16 FLuc: -15.1%; ELG1 DNA repair: 14.6µM*; TSHR antag: inconclusive; RORg inh: -16.9%; B2AR arrestin: 0.0%

What do the screens show for `CCCCCn1c(N)c(C(=O)NCc2cccs2)c2nc3ccccc3nc21`?
Gal4-VP16 FLuc: -17.7%; ELG1 DNA repair: inconclusive; TSHR antag: 4.4; RORg inh: 26.8%; B2AR arrestin: -0.8%

Results for CCCCCn1c(=O)c(C(=O)Nc2ncccc2C)c(O)c2ccccc21 ?
Gal4-VP16 FLuc: 8.91µM*; ELG1 DNA repair: -2.6%; TSHR antag: 0.1; RORg inh: 8.91µM*; B2AR arrestin: -2.7%

Results for CC(=O)OCC1=C(C(=O)O)N2C(=O)[C@@H](NC(=O)CCC[C@@H](N)C(=O)O)[C@H]2SC1 ?
TSHR antag: -6.0

Results for Nc1ncnc2c1ccn2[C@@H]1O[C@H](CO)[C@@H](O)[C@H]1O ?
Gal4-VP16 FLuc: 1.12µM*; RORg inh: 0.631µM*

What do the screens show for `C=Cn1ccnc1P(=S)(c1c(C)nn(-c2ccccc2)c1C)c1nccn1C=C`?
Gal4-VP16 FLuc: -9.0%; ELG1 DNA repair: -2.9%; TSHR antag: -2.0; RORg inh: 2.3%; B2AR arrestin: 4.2%

What do the screens show for `c1ccc2c(c1)c1cc[n+]2CCCCC[n+]2ccc(c3ccccc32)NCCCCCN1`?
Gal4-VP16 FLuc: -12.1%; RORg inh: -31.4%

How did CCCCCC1CC(CC(=O)NC(=S)Nc2ccc([N+](=O)[O-])cc2)C(=O)O1 (configuration not stated) do in these assays?
Gal4-VP16 FLuc: inconclusive; ELG1 DNA repair: inconclusive; TSHR antag: -37.6; RORg inh: 70.8µM*; B2AR arrestin: -2.1%

Results for CC(C)(OOC(C)(C)c1ccccc1)c1ccccc1 ?
Gal4-VP16 FLuc: 3.8%; RORg inh: 42.8%

What do the screens show for `Cc1ccc(-n2c(/C=C/c3ccc4c(c3)OCO4)nc3ccccc3c2=O)cc1`?
Gal4-VP16 FLuc: -8.7%; ELG1 DNA repair: 18.4µM*; TSHR antag: -4.5; RORg inh: 12.4%; B2AR arrestin: -1.0%

How did Cc1cc(C(=O)Nc2ccc(CC(=O)O)cc2)c(C)o1 do in these assays?
Gal4-VP16 FLuc: inconclusive; ELG1 DNA repair: 22.4%; TSHR antag: -7.1; RORg inh: 11.2µM*; B2AR arrestin: -0.5%

How did CC1=CC2/C=C(\C)CCC(O)C(O)/C=C/C(=O)C23C(=O)NC(CC(C)C)C3C1C (configuration not stated) do in these assays?
Gal4-VP16 FLuc: 7.08µM*; ELG1 DNA repair: inconclusive; TSHR antag: inconclusive; RORg inh: 5.01µM*; B2AR arrestin: -0.4%

Results for COCCOC(=O)c1c(N)n(Cc2ccccc2)c2nc3ccccc3nc12 ?
Gal4-VP16 FLuc: 9.2%; ELG1 DNA repair: 18.4µM*; TSHR antag: -1.4; RORg inh: 16.1%; B2AR arrestin: -0.1%

Results for Clc1cccc2ccccc12 ?
Gal4-VP16 FLuc: 0.8%; RORg inh: -18.5%

What do the screens show for `CC(C)CCn1c(N2CCN(c3cccc(Cl)c3)CC2)nc2c1c(=O)[nH]c(=O)n2C`?
Gal4-VP16 FLuc: 3.2%; ELG1 DNA repair: 14.6µM*; TSHR antag: 2.5; RORg inh: inconclusive; B2AR arrestin: 0.2%

Results for CCN(CC)C(=O)c1ccc(NC(=O)c2cn(-c3ccccc3)nc2-c2ccc(OC)cc2)cc1 ?
Gal4-VP16 FLuc: -2.3%; ELG1 DNA repair: 13µM*; TSHR antag: -10.5; RORg inh: 1.6%; B2AR arrestin: 0.0%

How did O=C(NCc1ccccc1)C(=O)NCC1OCCN1S(=O)(=O)c1ccc([N+](=O)[O-])cc1 (configuration not stated) do in these assays?
Gal4-VP16 FLuc: 19.3%; ELG1 DNA repair: inconclusive; TSHR antag: 0.3; RORg inh: 19.9%; B2AR arrestin: 0.1%

How did c1csc(CN2CC[C@@]3(CCCNC3)C2)n1 do in these assays?
Gal4-VP16 FLuc: -9.7%; RORg inh: -17.9%

Results for CCOC(=O)c1c(C)n(Cc2ccccc2)c2ccc(O)cc12 ?
Gal4-VP16 FLuc: -23.0%; ELG1 DNA repair: 2.5%; TSHR antag: -1.5; RORg inh: 24.6%; B2AR arrestin: -0.8%
